# Records with an inconclusive call do not appear. Entries that show only a call come without a potency. The source made the active and inactive calls. Calls follow the shape of the full dose curve.
# Biological target: Acetylcholinesterase (Homo sapiens) (UniProt P22303)
# Assay: Acetylcholinesterase (AChE) small molecule antagonists: fluorescence cell-based qHTS assay (AID 1347398); also: nearly all actives have a fitted effect of over 50% in size
# Conditions: SH-SY5Y cells; Potency: AChE activity; outcome: AChE activity; series mostly up to 115 µM
# From the text: National Center for Advancing Translational Sciences [NCATS]
# Division of Preclinical Innovation [DPI]
# U.S. Environmental Protection Agency [EPA]
# National Institutes of Environmental Health Sciences [NIEHS]
# National Toxicology Program [NTP]
# U.S. Food and Drug Administration [FDA]
# Acetylcholinesterase (AChE) is the primary cholinesterase in the body that hydrolyzes a key neurotransmitter, acetylcholine. Inhibition of AChE activity can lead to neurotoxicity. Known inhibitors of AChE include organophosphorous pesticides (OP), chemical warfare agents, drugs, and various phytochemicals.
# A homogenous cell-based assay using Amplitetrade mark Fluorimetric Acetylcholinesterase Assay Kit *Green Fluorescence* (AAT Bioquest, Sunnyvale, CA) was used to evaluate the chemicals in the Tox21 10K library that inhibit AChE activity. The assay uses Thiolite Green to quantify the thiocholine produced from the hydrolysis of acetylthiocholine by AChE from the SH-SY5Y cells. AChE can hydrolyze acetylthiocholine to create thiocholine. Thiolite Green is fluorescent when reacting with thiocholine. It has spectral properties similar to those of fluorescein. The fluorescence intensity of Thiolite Green is used to measure AChE activity. Its signal can be easily read by a fluorescence microplate reader at Ex/Em = 490/520 nm.
# Tox21 Assay Protocol Summary:
# For cell-based AChE assay, 2,000 SH-SY5Y cells in 4 uL/well were dispensed into black, clear-bottom 1536-well plates using a Multidrop Combi (Thermo Scientific) dispenser. The assay plates were incubated overnight at 37 C to allow cells to attach to the wells, followed by the transfer of 23 nL compound or DMSO (vehicle control) by a Pintool station (Wako Automation, CA). The plates were incubated for 30 min at 37 C and 5% CO2, followed by the addition of 4 uL of detection cocktail solution (ThioliteGreen, acetylthiocholine) into each well using Flying Reagent Dispenser (Beckman Coulter, CA) and then following 40 min incubation at room temperature. Fluorescent intensity (Ex/Em = 490/520 nm) was measured using an Envision plate reader (PerkinElmer, MA).
# Acetylcholinesterase (Homo sapiens), sequence (P22303 whole entry, looked up): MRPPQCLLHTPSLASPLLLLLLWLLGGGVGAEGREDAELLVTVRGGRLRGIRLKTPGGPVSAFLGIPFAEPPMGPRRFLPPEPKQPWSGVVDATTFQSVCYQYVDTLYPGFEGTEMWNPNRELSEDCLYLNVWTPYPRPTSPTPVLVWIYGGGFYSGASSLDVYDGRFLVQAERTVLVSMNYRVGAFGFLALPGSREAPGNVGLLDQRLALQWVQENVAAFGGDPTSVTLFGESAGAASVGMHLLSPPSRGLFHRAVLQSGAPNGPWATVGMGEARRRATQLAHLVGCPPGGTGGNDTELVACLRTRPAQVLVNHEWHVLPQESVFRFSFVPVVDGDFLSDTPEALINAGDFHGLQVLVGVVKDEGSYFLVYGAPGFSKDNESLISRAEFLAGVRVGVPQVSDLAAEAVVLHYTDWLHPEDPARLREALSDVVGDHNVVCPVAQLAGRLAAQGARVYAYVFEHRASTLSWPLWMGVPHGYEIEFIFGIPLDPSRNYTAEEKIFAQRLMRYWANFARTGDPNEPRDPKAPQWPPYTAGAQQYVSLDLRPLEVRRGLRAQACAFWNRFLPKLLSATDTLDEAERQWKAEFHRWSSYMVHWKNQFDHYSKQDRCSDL
Structure (SMILES),Potency,"activity change, negative = inhibition"
CC(CO)(CO)[N+](=O)[O-],inactive,–
CC(C)(C)c1csc(-c2cc3cc(OCc4ccccc4CC(=O)O)ccc3o2)n1,inactive,–
O=C(O)c1cc(=O)c2ccccc2o1,inactive,–
CCCC(C)C(O)CC (stereo not given),inactive,–
CO/N=C(\C(=O)N[C@@H]1C(=O)N2C(C(=O)O)=C(CSc3nc(=O)c(O)nn3C)CS[C@H]12)c1csc(N)n1,inactive,–
CC1CN(c2cc3c(cc2F)c(=O)c(C(=O)O)cn3-c2ccc(F)cc2F)CCN1 (stereo not given),–,3.28% [at 10.5 µM] (inactive)
CC(=O)CCc1ccc(O)cc1,inactive,–
O=C1CCCCO1,inactive,–
FC(F)(F)C(Cl)(Cl)Cl,inactive,–
COc1cc(OC)nc(NC(=O)NS(=O)(=O)Nc2ccccc2C(=O)N(C)C)n1,inactive,–
CC(C)(C)OC(=O)N1C[C@@H](F)C[C@H]1C(=O)O,inactive,–
COC(=O)c1cc(Cl)ccc1OC,inactive,–
CN(C)C(=O)Nc1ccc(Oc2ccc(Cl)cc2)cc1,inactive,–
C=C(C)c1ccccc1,inactive,–
CCC(CN)=C(c1ccccc1)c1ccccc1,inactive,–
Clc1cccnc1,inactive,–
NC(=O)C1(N2CCCCC2)CCN(CCCN2c3ccccc3CCc3ccc(Cl)cc32)CC1,inactive,–
C[C@@H]1CC[C@H]2C(C)(C)[C@H]3C[C@@]12CC[C@@]3(C)O,inactive,–
Cc1cccc(C)c1NC(=O)CN(CC(=O)O)CC(=O)O,inactive,–
Cc1ccc(Cl)cc1Cl,inactive,–

Structure (SMILES),Potency,"activity change, negative = inhibition"
O=C(OCC(COC(=O)c1ccccc1)(COC(=O)c1ccccc1)COC(=O)c1ccccc1)c1ccccc1,inactive,–
Cc1nc(-c2ccccn2)ncc1C(=O)Nn1cc(C)c2cc(F)ccc21,inactive,–
O=C(O)Cc1sc(-c2ccccc2)nc1-c1ccc(Cl)cc1,inactive,–
CC1(C)[C@@H](O)CC[C@]2(C)[C@H]3C(=O)C=C4[C@@H]5C[C@@](C)(C(=O)O)CC[C@]5(C)CC[C@@]4(C)[C@]3(C)CC[C@@H]12,inactive,–
Cc1c(NC(C)C)c(=O)n(-c2ccccc2)n1C,inactive,–
Cc1cc(O)c(C(C)(C)C)cc1C(C)(C)C,inactive,–
CCOC(=O)COC(=O)c1cc(Oc2ccc(C(F)(F)F)cc2Cl)ccc1[N+](=O)[O-],inactive,–
CCCCCC(=O)CC,inactive,–
CC(=O)OC1CCCCC1C(C)(C)C (stereo not given),inactive,–
CCC(C)(C)C(=O)O,inactive,–
CCN(CC)CC,inactive,–
NCc1ccco1,inactive,–
CC(C)(C)OC(=O)c1ccc(O)cc1,inactive,–
CC(=O)N[C@@H](CCC(=O)O)C(=O)O,inactive,–
O=c1[nH]c(=O)n([C@H]2O[C@H](CO)[C@@H](O)[C@@H]2O)cc1/C=C\Br,inactive,–
CC(C)OC(=O)c1ccccc1C(=O)OC(C)C,inactive,–
Oc1ccc(Cl)cc1C1CCCC1,inactive,–
CCC(C)C(=O)OCCc1ccccc1 (stereo not given),inactive,–
CN(C)CCN(C)CCO,inactive,–
CC(=O)CC(c1ccc([N+](=O)[O-])cc1)c1c(O)c2ccccc2oc1=O (stereo not given),inactive,–

# — PubChem BioAssay (Tox21)
